# Results as given in PubChem BioAssay (Tox21).
# Where “and” joins values, the source holds several entries; their conditions need not be identical. Equal entries are not always repeated. Results filed as inconclusive are left out. A call without a number means that no potency is given here. Some structures have more than one record in an assay (separate samples or runs), and their calls can disagree. Calls of active or inactive are those of the source. Unless noted, calls follow the shape of the dose curve; as a rule, active = well fitted curve in the direction sought with a large enough effect in the repeat runs; inconclusive = weak or mixed curves; inactive = no such curve, though single readings can be large; an effect the other way counts as inactive or inconclusive.
# How the values were obtained:
# [1] = qHTS assay to identify small molecule antagonists of the vitamin D receptor (VDR) signaling pathway - cell viability counter screen (AID 743225); also: nearly all actives have a fitted effect of over 50% in size; also: potency is read from the fitted curve at half-maximal effect
# How it was run: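 Cytotoxicity toward the VDR-bla HEK 293T line was scored by ATP-based CellTiter-Glo luminescence, read in the wells already used for the beta-lactamase readout after 16 h compound treatment under 3 nM 1-alpha,25-dihydroxyvitamin D3 stimulation.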
# [2] = qHTS assay to identify small molecule agonists of the endoplasmic reticulum stress response signaling pathway - cell viability counter screen (AID 1159517; calls by dose curve; also: nearly all actives have a fitted effect of over 50% in size; also: potency is read from the fitted curve at half-maximal effect)
# How it was run: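 Luminescence readout: CellTiter-Glo, 30 min RT, same wells as the ESRE-bla reporter read. HeLa ESRE-bla, 1,500 cells/well, o/n 37 C; cpd 5 hr 37 C/5% CO2.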
# [3] = qHTS assay to identify small molecule antagonists of the retinoid-related orphan receptor gamma (ROR-gamma) signaling pathway - cell viability counter screen (AID 1159520); also: nearly all actives have a fitted effect of over 50% in size; also: potency is read from the fitted curve at half-maximal effect
# How it was run: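 Tet-on ROR gamma CHO cells (1,000/well) were plated 4 hr, given compounds in DMSO for 2 hr at 37 C, then induced with 1 uM final doxycycline for 16 hr. Viability was read as ATP by CellTiter-Glo luminescence after 30 min.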
# [4] = molecular target: Nuclear receptor ROR-gamma (Homo sapiens) (UniProt P51449); experiment: qHTS assay to identify small molecule antagonists of the retinoid-related orphan receptor gamma (ROR-gamma) signaling pathway (AID 1159521; also: nearly all actives have a fitted effect of over 50% in size; also: potency is read from the fitted curve at half-maximal effect)
# How it was run: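 Readout: ONE-Glo luciferase luminescence, 30 min at room temperature. System: Tet-on RORγ CHO, RORE-LUC. Sequence: compound 2 h, doxycycline 1 uM final, 16 h at 37 C.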
# [5] = qHTS assay to identify small molecule antagonists of the retinoid acid receptor (RAR) signaling pathway - cell viability counter screen (AID 1159551); also: nearly all actives have a fitted effect of over 35% in size
# How it was run: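 Seed C3RL4 cells; next day add compound, then retinol to 1 uM final; incubate 6 h at 37 C; add CellTiter-Glo; read luminescence after 30 min at RT.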
# [6] = qHTS assay to identify small molecule antagonists of the retinoic acid receptor (RAR) signaling pathway (AID 1159552; also: nearly all actives have a fitted effect of over 50% in size; also: potency is read from the fitted curve at half-maximal effect)
# How it was run: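 Overnight-plated C3RL4 reporter cells get compound, then retinol to 1 uM final; plates sit 6 hr at 37 C, 5% CO2. A luciferase reagent is added and light output recorded after 30 min at room temperature.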
# [7] = qHTS assay to identify small molecule agonists of the AP-1 signaling pathway - cell viability counter screen (AID 1159525; calls by dose curve; also: nearly all actives have a fitted effect of over 55% in size; also: potency is read from the fitted curve at half-maximal effect)
# How it was run: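 ME-180 AP-1-bla, 2500 cells/well, Opti-MEM + 0.5% dialyzed FBS; overnight 37 °C; cpd 15-pt titration, 5 h 37 °C; CellTiter-Glo 30 min RT; luminescence read; normalised to TOAB and DMSO controls.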
# [8] = qHTS assay to identify small molecule agonists of the AP-1 signaling pathway (AID 1159526; calls by dose curve; also: potency is read from the fitted curve at half-maximal effect)
# [9] = molecular target: Retinoic acid receptor RXR-alpha (Homo sapiens) (UniProt P19793); experiment: qHTS assay to identify small molecule agonists of the RXR signaling pathway (AID 1159527; calls by dose curve; also: nearly all actives have a fitted effect of over 35% in size)
# Sequence of Retinoic acid receptor RXR-alpha (Homo sapiens) (P19793 whole entry, looked up): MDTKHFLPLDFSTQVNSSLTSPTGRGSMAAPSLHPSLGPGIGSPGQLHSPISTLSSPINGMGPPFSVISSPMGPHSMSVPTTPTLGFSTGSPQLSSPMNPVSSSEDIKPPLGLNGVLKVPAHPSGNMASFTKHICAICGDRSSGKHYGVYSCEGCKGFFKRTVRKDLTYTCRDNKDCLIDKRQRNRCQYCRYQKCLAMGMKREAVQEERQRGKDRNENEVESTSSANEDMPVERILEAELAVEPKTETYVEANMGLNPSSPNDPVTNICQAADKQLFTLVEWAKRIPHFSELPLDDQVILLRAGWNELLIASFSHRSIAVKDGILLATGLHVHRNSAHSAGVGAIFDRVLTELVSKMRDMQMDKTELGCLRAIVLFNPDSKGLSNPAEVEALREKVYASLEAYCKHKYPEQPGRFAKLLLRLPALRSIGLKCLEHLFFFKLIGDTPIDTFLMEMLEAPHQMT
# How it was run: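 Reporter activation is measured as beta-lactamase activity via FRET substrate cleavage (emission 460/530 nm) in HEK 293T cells expressing an RXR-alpha-driven bla construct, following 16 hr compound exposure at 37 C.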
# [10] = qHTS assay to identify small molecule agonists of the RXR signaling pathway - cell viability counter screen (AID 1159529); also: nearly all actives have a fitted effect of over 50% in size; also: potency is read from the fitted curve at half-maximal effect
# How it was run: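 Tox21 10K compounds were tested for cytotoxicity against GeneBLAzer RXR-alpha HEK 293T cells grown in 2% charcoal-stripped FBS. Exposure lasted 16 hr at 37 C, 5% CO2; viability read by CellTiter-Glo luminescence.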
# [11] = qHTS assay to identify small molecule antagonists of the estrogen related receptor (ERR) signaling pathway from Tox21 library - cell viability counter screen (AID 1224834); also: nearly all actives have a fitted effect of over 30% in size; also: potency is read from the fitted curve at half-maximal effect
# How it was run: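 CellTiter-Fluor fluorescence measured; ERR cells; 17.5 h compound incubation at 37 C; 30 min reagent step.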
# [12] = qHTS assay to identify small molecule antagonists of the estrogen related receptor (ERR) signaling pathway - cell viability counter screen (AID 1224818);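 also: series mostly up to about 46 µM; viability measured after 17.5 h of compound exposure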
# How it was run: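 In the same ERR cell assay, compound-treated wells (17.5 h, 37 C) were multiplexed with a fluorogenic viability reagent, CellTiter-Fluor, read after 30 min to flag cytotoxic substances.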
# [13] = qHTS assay to identify small molecule agonists of the estrogen related receptor (ERR) signaling pathway (AID 1224820)
# How it was run: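 Quantitative HTS of the LOPAC library used NTP ERR reporter cells treated 18 h at 37 C. Signal is luminescence after One-Glo addition and a 30 min room-temperature incubation.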
# [14] = tested on: estrogen-related receptor alpha (ERRalpha) with PGC-1alpha coactivator, human; experiment: qHTS assay to identify small molecule antagonists of the estrogen related receptor signaling pathway with the pleiotropic PPARgamma coactivator (PGC) (AID 1224821; calls by dose curve)
# How it was run: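 Quantitative HTS for antagonism: PGC/ERR cells received compounds after 6 h attachment and were incubated 18 h at 37 C, with luminescence (One-Glo) as the endpoint.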
# [15] = qHTS assay to identify small molecule antagonists of the estrogen related receptor signaling pathway with the pleiotropic PPARgamma coactivator (PGC) cell viability counter screen (AID 1224822; also: series mostly up to about 46 µM)
# How it was run: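 Compounds in DMSO, with positive and negative controls, were applied to PGC/ERR cells (2,000/well) and left 17.5 h at 37 C before CellTiter-Fluor detection.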
# [16] = qHTS assay to identify small molecule agonists of the estrogen related receptor signaling pathway with the pleiotropic PPARgamma coactivator (PGC) (AID 1224823)
# How it was run: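 Cell-based luciferase assay in the NTP-supplied PGC/ERR line, 2,000 cells/well; 18 h compound exposure at 37 C, luminescence after One-Glo.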
# [17] = qHTS assay to identify small molecule agonists of the retinoic acid receptor (RAR) signaling pathway (AID 1159553)
# How it was run: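 Activation of retinol signaling was monitored via a RARE luciferase reporter in C3RL4 cells. After 6 hr compound treatment at 37 C, detection reagent was added for 30 min at room temperature before luminescence reading.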
smiles,measurement,setting,value
CC[C@H]1C[C@@H]2C[C@H]3c4[nH]c5ccc(OC)cc5c4CCN(C2)[C@@H]13,Potency,[1],inactive
same,Potency,[2],inactive
same,Potency,[3],inactive
same,Potency,[4],inactive
same,Potency,[5],inactive
same,Potency,[6],inactive
Cn1[nH]nnc1=S,Potency,[3],inactive
same,Potency,[4],inactive
same,Potency,[7],inactive
same,Potency,[8],49 µM (active)
same,outcome,[9],inactive
same,Potency,[10],inactive
same,Potency,[5],inactive
same,Potency,[6],inactive
same,Potency,[11],inactive
C[As+](C)(C)CC(=O)[O-],Potency,[3],inactive
same,Potency,[4],inactive
same,Potency,[7],inactive
same,Potency,[8],43.6 µM (active)
same,outcome,[9],inactive
same,Potency,[10],inactive
same,Potency,[5],inactive
same,Potency,[6],inactive
same,Potency,[11],inactive
Nc1ccc(Sc2ccc(N)cc2)cc1,Potency,[2],inactive
same,Potency,[3],inactive
same,Potency,[4],inactive
same,Potency,[7],inactive
same,Potency,[6],inactive
same,outcome,[12],inactive
same,outcome,[13],inactive
same,Potency,[14],inactive
same,Potency,[15],inactive
same,outcome,[16],inactive
ClC(Cl)=C(c1ccc(Cl)cc1)c1ccc(Cl)cc1,Potency,[1],inactive
same,Potency,[2],54.9 µM (active)
same,Potency,[3],inactive
same,Potency,[7],44.7 µM (active)
same,Potency,[10],56.3 µM (active) and 43.6 µM (active)
same,Potency,[5],inactive
same,Potency,[6],inactive
same,Potency,[17],inactive
same,Potency,[11],inactive
CC(C)(C)c1cc([N+](=O)[O-])cc(C(C)(C)C)c1O,Potency,[1],12.3 µM (active)
same,Potency,[2],inactive
same,Potency,[7],inactive
same,outcome,[9],inactive
same,Potency,[5],inactive
same,Potency,[6],15.4 µM (active)
same,Potency,[11],13.7 µM (active)
O=C(CCl)C(Cl)Cl,Potency,[2],inactive
same,Potency,[3],27.6 µM (active)
same,Potency,[5],inactive
same,Potency,[6],15.5 µM (active)
same,Potency,[11],27.6 µM (active)
CC(C)Oc1cccc(NC(=O)c2ccccc2C(F)(F)F)c1,Potency,[2],inactive
same,Potency,[3],inactive
same,Potency,[7],inactive
same,Potency,[8],inactive
same,Potency,[17],inactive
same,outcome,[12],inactive
same,outcome,[13],inactive
same,Potency,[15],inactive
same,outcome,[16],inactive
ClC1=C(Cl)[C@]2(Cl)[C@@H]3[C@@H](Cl)[C@@H](Cl)C[C@@H]3[C@@]1(Cl)C2(Cl)Cl,Potency,[3],inactive
same,Potency,[4],inactive
same,Potency,[7],inactive
same,Potency,[8],inactive
same,outcome,[9],inactive
same,Potency,[10],inactive
same,Potency,[5],inactive
same,Potency,[6],inactive
same,Potency,[11],inactive
Clc1ccc(COC(Cn2ccnc2)c2ccc(Cl)cc2Cl)cc1 (stereo not given),Potency,[1],45.7 µM (active) and 48.8 µM (active)
same,Potency,[2],61.4 µM (active)
same,Potency,[3],45.3 µM (active) and 60.9 µM (active)
same,Potency,[4],45.3 µM (active) and 30.5 µM (active) and 23.7 µM (active)
same,Potency,[7],54.7 µM (active) and 23.9 µM (active)
same,Potency,[10],32.3 µM (active) and 38.7 µM (active)
same,Potency,[6],50.8 µM (active) and 48.4 µM (active) and inactive
same,Potency,[11],45.3 µM (active) and 48.4 µM (active) and 26.6 µM (active)
CC(=O)OC1(c2ccccc2)CCN(CCc2ccccc2)CC1,Potency,[1],inactive
same,Potency,[2],inactive
same,Potency,[3],inactive
same,Potency,[7],inactive
same,outcome,[9],inactive
same,Potency,[10],inactive
same,Potency,[5],inactive
same,Potency,[6],inactive
same,Potency,[17],inactive
